Screens as filed in PubChem BioAssay.
In the library only some 2.8% were active in any assay of this set; here they are far more common.
Shn3 3UTR inh – Schnurri-3 reporter inhibition in Clone20 osteoblasts. Clone20 osteoblast Shn3 3'UTR firefly luciferase, 24 h. inhibition, % at 12.5 µM. actives 0.52% (n = 360,000);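 active = mean inhibition of at least 75% with every replicate also reaching 75%; inconclusive = mean inhibition at least 75% but some replicate below; inactive = mean inhibition below 75%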
TRPM1 prom inh – inhibitors of MITF-driven TRPM1 promoter in melanoma cells; actives 0.83% (n = 330,000); SK-MEL-5 TRPM1 promoter luciferase, 24 h; inhibition, % at 12.5 µM;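 active = mean inhibition across replicates of 60% or more, whatever share of single replicates reaches that level; inconclusive = some that reach 60%, reason not given; inactive = mean inhibition across replicates below 60%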
HIF-2a block – inhibitors of HIF-2a; 786-0 RCC cells HIF-2a reporter, luciferase luminescence, overnight; inhibition, % at 18.8 µM; actives 0.72% (n = 360,000);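 active = inhibition of the luminescence signal of 40% or more relative to plate controls, in a single-dose primary screen at 18.75 µM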
Peg3 prom inh – reduces Peg3 promoter-driven luciferase expression in HeLa; HeLa PEG-Prom luciferase reporter, luminescence, overnight; actives 1.7% (n = 360,000); inhibition, % at 20 µM; AID 588405;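 active = inhibition of at least 50% at 20 µM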
KKLEB cytotox – CF airway cell cytotoxicity counter-screen; KKLEB CF airway cells viability, ATPlite luminescence, overnight; active compounds read low; cells stimulated with P. aeruginosa culture filtrate; activity change (cytotoxicity), % at 5 µM; actives 0.36% (n = 360,000);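 active = corrected activity change at or below -50% at 5 µM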
CF NFkB block – blocks PAF-induced NF-kB reporter in cystic fibrosis cells; KKLEB NF-kB-GFP reporter, GFP fluorescence overnight; inhibition, % at 5 µM; actives 0.86% (n = 360,000); AID 588850;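 active = at least 50% inhibition at 5 µM, scaled per plate between neutral and stimulator controls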;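 note: PAF is a Pseudomonas aeruginosa culture filtrate used as stimulus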
Of the large screens only hits and unclear results are named; the others gave an inactive call.

CCCCNS(=O)(=O)c1ccc(NC(=O)C(Sc2ccccc2)c2ccccc2)cc1 (stereo not drawn)	Peg3 prom inh 59
Cc1ccc(-c2ccc(/C=N/c3ncn[nH]3)o2)cc1Cl	none
CCOc1ccc(-c2c[n+]3c(n2-c2ccccc2)CCCCC3)cc1	Shn3 3UTR inh 91
CN(C)CC1CC/C(=C\c2ccc(O)cc2)C1=O (stereo not drawn)	Shn3 3UTR inh 90, HIF-2a block 88, Peg3 prom inh 98 (no result: TRPM1 prom inh)
CCN(CC)c1ccc(S(=O)(=O)N2CCOCC2)cc1NC(=O)c1cc(=O)c2ccccc2o1	Peg3 prom inh 62
Cn1cnc([N+](=O)[O-])c1S(=O)(=O)Oc1ccccc1	Shn3 3UTR inh 94.6, Peg3 prom inh 102.8
C[C@@H]1[C@H](O)C[C@@]23COC(=O)C2=CCCC3[C@@]1(C)CCC1COC(=O)C1 (stereo partly drawn)	none (no result: TRPM1 prom inh)
COc1ccc(-n2c3c(c(=O)[nH]c2=O)C(NC(=O)c2ccncc2)(C(F)(F)F)C(=O)N3)cc1 (stereo not drawn)	none
NC(=S)N/N=C/c1ncc(C(F)(F)F)cc1Cl	Shn3 3UTR inh 91.0
CCN=C1NN=C(c2cc(C)n(Cc3ccco3)c2C)CS1	TRPM1 prom inh 80.0, HIF-2a block 67.5
COc1ccc(-c2cc(C(=O)NCC(c3ccccc3)N(C)C)c3ccccc3n2)cc1OC (stereo not drawn)	none
CCN=C1NN=C(c2cc(C)n(CCc3ccccc3)c2C)CS1	none
CCN(CC)S(=O)(=O)c1ccc(NC(=O)C(OC)c2ccccc2)cc1 (stereo not drawn)	none
O=C(COc1ccccc1)NCC(c1ccco1)N1CCCCC1 (stereo not drawn)	none
CCc1nc2ccccc2c(C(=O)OCC(=O)Nc2ccc(S(=O)(=O)N3CCOCC3)cc2)c1C	none
Nc1nccnc1C(=O)OCC(=O)C12CC3CC(CC(C3)C1)C2	none
O=C1OC(c2ccc(O)cc2)(c2ccc(O)cc2)c2ccccc21	none
O=C(/C=C/c1ccc([N+](=O)[O-])s1)N1CCCC1	TRPM1 prom inh 85
Cc1ccccc1OCC(=O)NCC(=O)N/N=C/c1ccc(Br)o1	none
CCOC(=O)C1=C(c2ccccc2)NC(N)=NC1c1ccc(OCc2ccc(C(=O)OC)cc2)cc1 (stereo not drawn)	Peg3 prom inh 104
O=c1ccc2c([nH]1)CCCCCCCCCC2	Peg3 prom inh 54
O=C(Nc1nc2cc(Cl)ccc2s1)C1CCCN(S(=O)(=O)c2cccc3cccnc23)C1 (stereo not drawn)	Peg3 prom inh 60
O=C(C=Cc1ccccc1Cl)c1ccccc1	none
Cc1c(-c2ccccc2)c(-c2ccc(OCCN(C)C)cc2)n2ccccc12	none
CC(C)COC(=O)c1cccc2c1-c1ccccc1/C2=N\O	none
CCN(CC)C(=O)c1ccc2c3c(cccc13)C(=O)N(CCc1ccc(OC)c(OC)c1)C2=O	Peg3 prom inh 60
COc1cccc2[nH]c(C(=O)NCc3ccccc3)cc12	none
O=C1C(C2=C(O)c3ccccc3C2=O)=Nc2ccccc21	TRPM1 prom inh 66
O=C(Nc1nc(-c2ccccn2)cs1)c1ncc(Cl)c(Cl)c1Cl	Peg3 prom inh 69
CC(=O)c1cccc(NC(=O)CSc2nc3ccccc3c(=O)n2CCCN2CCOCC2)c1	none
CC(C)CC(N)c1csc(NC(=O)Nc2ccccc2-c2ccccc2)n1 (stereo not drawn)	Peg3 prom inh 103.7 (no result: TRPM1 prom inh)
Nc1ccc(-c2nc3ccc(N)cc3[nH]2)cc1	none
CSc1nc(N)nc(SCC(=O)Nc2ccc(Cl)cc2)c1C#N	none
CCC(=O)c1cn(CC(=O)Nc2cccc(C)c2C)c2ccccc12	none
COc1ccc(/C(C)=N/OCC(=O)N=Nc2c(O)[nH]c3ccc(Br)cc23)cc1	KKLEB cytotox -52.7
O=C1NC(=O)C(Cc2ccccc2)(c2cccnc2)N1 (stereo not drawn)	none
O=C(N/N=C\C=C\c1ccc([N+](=O)[O-])o1)c1cccs1	TRPM1 prom inh 83
CC(C)N1C(=O)/C(=C\c2nc3ccccc3c(=O)n2-c2ccccc2)c2ccccc21	HIF-2a block 87
NS(=O)(=O)c1ccc(N=Nc2c[nH]c(=O)c(O)c2)cc1	HIF-2a block 41
Cc1sc(NC(=O)CCCC(=O)O)c(C(N)=O)c1-c1ccccc1	HIF-2a block 78
Cc1ccc(NC(=O)c2ccc(NS(=O)(=O)c3ccc4[nH]c(=O)[nH]c4c3)cc2)nc1	none
COc1cccc(C(NC(C)=O)c2nc(-c3cccc(F)c3)cs2)c1 (stereo not drawn)	none (no result: TRPM1 prom inh)
Cc1ccc(C)c(N(CC(=O)N2CCCC2)S(C)(=O)=O)c1	none
CC1=CC(=O)C(C(C)C)=C/C1=N/OS(=O)(=O)c1ccccc1	Peg3 prom inh 106.0
Cc1c(CN(C)C)c2c(n1Cc1ccccc1)C(=O)c1ccc(Br)cc1-2	Peg3 prom inh 67
COCCNC(=S)N1CCc2cc(OC)c(OC)cc2C1COc1ccc(C(C)C)cc1 (stereo not drawn)	none
N#CC1(C#N)CC(C=O)=C(N)C1(C#N)CC(=O)C12CC3CC(CC(C3)C1)C2 (stereo not drawn)	KKLEB cytotox -55, CF NFkB block 82
Cc1ccc(/C=C2/C(=O)ON=C2c2ccccc2)o1	TRPM1 prom inh 71, HIF-2a block 68, Peg3 prom inh 50
CC(C)CC1C(=O)N(Cc2cn(CCC3OCCCO3)nn2)CCS(=O)(=O)N1Cc1ccc(-c2ccc(Cl)c(Cl)c2)cc1 (stereo not drawn)	Peg3 prom inh 55.5 (no result: TRPM1 prom inh)
Cc1cccc(N2CCN(C(=O)CSCc3c(C)noc3C)CC2)c1C	Shn3 3UTR inh 85
COc1cccc2c1C(=O)O/C2=C/c1ccc2c(c1)OCO2	KKLEB cytotox -73
O=C(CC1NCCNC1=O)NC1Cc2ccccc2C1 (stereo not drawn)	none
Cc1ccc2nc(-c3cc(N)cc(N)c3)oc2c1	HIF-2a block 62
COc1ccc2nc3cc(Cl)ccc3c(Nc3cc(CN4CCCC4)c(O)c(CN4CCCC4)c3)c2n1	Peg3 prom inh 97 (no result: TRPM1 prom inh)
COc1cccc(/C=N/Nc2nccnc2Cl)c1O	Shn3 3UTR inh 86.0, Peg3 prom inh 53.4
O=C1c2cccc3cccc(c23)C(=O)N1CC1CCN(CC(O)COc2ccc3ccccc3c2)CC1 (stereo not drawn)	Peg3 prom inh 100
Cc1cc(OCC(=O)OCC(=O)NCC2CCCO2)ccc1Cl (stereo not drawn)	none
N#Cc1c(Nc2ccccc2)[n+]([O-])c2ccc(Cl)cc2[n+]1[O-]	TRPM1 prom inh 72.0
O=c1c(Br)c(N2CCCC2)cnn1-c1ccccc1	none
Clc1ccc2nc(-c3ccco3)c(Cc3ccccc3)n2c1	none (no result: TRPM1 prom inh)
CC(NCC(O)COc1ccc(S(=O)(=O)N2CCOCC2)cc1)c1ccccc1 (stereo not drawn)	none
